Data: PubChem BioAssay (NCATS)
Inconclusive results are not listed. Calls of active or inactive are those of the source. Calls follow the shape of the dose curve; as a rule, active = well fitted cell-killing curve with a large enough effect; inconclusive = small, poorly fitted or top-dose-only effect, or effect the other way; inactive = no such curve, though single readings can be large or run the other way.

Experiment: Quantitative High-Throughput drug screen in 47 multiple myeloma cell lines against the NCATS MIPE library collection: Karpas417_ECACC cell viability assay (AID 1918961)
Conditions: Karpas417 myeloma viability, CellTiter-Glo ATP luminescence, 48 h; viability (% of DMSO): at 45.8 µM (top of the series)
Text: PI: Beverly A. Mock Ph.D.
Laboratory of Cancer Biology and Genetics,
Center for Cancer Research, National Cancer Institute,
National Institute of Health, Bethesda, Maryland
Drug resistance and disease progression are common in multiple myeloma (MM) patients, underscoring the need for new therapeutic combinations. […] We hypothesized that effective combinations would reduce MYC expression and enhance p16 activity. […] These preclinical data identify potentially useful drug combinations for evaluation in drug-resistant MM and reveal potential mechanisms of combined drug sensitivity.
Described herein is the primary MIPE qHTS used to cherrypick compounds. Validated compounds were then further tested for potential synergistic activiy.
[1] Peat TJ, Gaikwad SM, Dubois W, Gyabaah-Kessie N, Zhang S, Gorjifard S, Phyo Z, Andres M, Hughitt VK, Simpson RM, Miller MA, Girvin AT, Taylor A, Williams D, D'Antonio N, Zhang Y, Rajagopalan A, Flietner E, Wilson K, Zhang X, Shinn P, Klumpp-Thomas C, McKnight C, Itkin Z, Chen L, Kazandijian D, Zhang J, Michalowski AM, Simmons JK, Keats J, Thomas CJ, Mock BA. Drug combinations identified by high-throughput screening promote cell cycle transition and upregulate Smad pathways in myeloma. Cancer Lett. 2023 Aug 1;568:216284. doi: 10.1016/j.canlet.2023.216284. Epub 2023 Jun 24. PMID: 37356470; PMCID: PMC10408729.
SEQUENCE No. (e.g., 1, 2, 3, etc.); […] (e.g., Cells, Incubation, Reagent, etc.); VALUE and DESCRIPTION.
1; Cells; 5 uL; white, solid bottom 1536-well Greiner assay plate.
2; Compounds; 23 nL; Kalypsis pin tool (Wako USA) equipped with a 1536-well pin head to transfer to the assay plates.
3; Incubation; 48 hours; 37C incubation.
4; Reagent;5uL; CellTiter Glo (Promega).
5; Detector; 425V; Luminescence; Viewlux PerkinElmer.
NOTES (numbers refer to Sequence numbers above)
1. The cell-based screening methods employed in this study were like those previously published. Briefly, the corresponding myeloma cell lines were screened in 1,536-well plates with 500 cells, 5-uL per well for inhibition of cell viability (assessed by measuring ATP levels with CellTiterGlo).
2. NCATS MIPE 4.0 library of approved and investigational drugs were added using the Kalypsis pin tool. Wells treated with DMSO only for 100% viability and media only wells for 0% viability were used as controls.
3. The assay plates were covered and incubated for 48 hours in a 37C, 5% CO2 incubator with controlled humidity.
4. After 48 hours, CellTilter-GloTM luminescent substrate mix (Promega) reagent was added to the assay plate and plates we incubated for 5 min at room temperature.
5. Signal was measured as median relative luminescence units on a ViewLux (PerkinElmer) multiplate reader.
[1] Heske CM, Davis MI, Baumgart JT, Wilson K, Gormally MV, Chen L, Zhang X, Ceribelli M, Duveau DY, Guha R, Ferrer M, Arnaldez FI, Ji J, Tran HL, Zhang Y, Mendoza A, Helman LJ, Thomas CJ. Matrix Screen Identifies Synergistic Combination of PARP Inhibitors and Nicotinamide Phosphoribosyltransferase (NAMPT) Inhibitors in Ewing Sarcoma. Clin Cancer Res. 2017 Dec 1;23(23):7301-7311. doi: 10.1158/1078-0432.CCR-17-1121. Epub 2017 Sep 12. PMID: 28899971; PMCID: PMC6636827.
Potency is read from the fitted curve at half-maximal effect.

SMILES | Potency | viability (% of DMSO)
CC[C@@]1(O)C(=O)OCc2c1cc1n(c2=O)Cc2cc3ccccc3nc2-1 | 0.296 µM (active) | 
CSCC[C@@H](NC(=O)[C@@H](Cc1ccccc1)NC(=O)CNC(=O)CNC(=O)[C@@H](N)Cc1ccc(O)cc1)C(=O)O |  | 132% (active)
CCCCCC[C@H]1C(=O)O[C@H](C)[C@H](NC(=O)c2cccc(NC=O)c2O)C(=O)O[C@@H](C)[C@@H]1OC(=O)CC(C)C | 0.332 µM (active) | 
CN1CCN(c2ccc([N+](=O)[O-])c3no[n+]([O-])c23)CC1 | 5.26 µM (active) | 
CCOP(=O)(OCC)C(C)NC(=O)N(CCCl)N=O (configuration not stated) | inactive | 
COCC1(CO)C(=O)C2CCN1CC2 (configuration not stated) | 3.72 µM (active) | 
CC(C)(O)C=CC(=O)[C@](C)(O)[C@H]1[C@H](O)C[C@]2(C)[C@@H]3CC=C4[C@@H](C=C(O)C(=O)C4(C)C)[C@]3(C)C(=O)C[C@@]12C | 0.0083 µM (active) | 
COC1=C[C@@H]2[C@@H]3Cc4ccc(OC)c(O)c4[C@]2(CCN3C)CC1=O | 10.5 µM (active) | 
C[C@@H]1O[C@@H](O[C@@H]2C=C3CC[C@@H]4[C@@H](CC[C@]5(C)[C@H](c6ccc(=O)oc6)CC[C@@]45O)[C@@]3(C)CC2)[C@H](O)[C@H](O)[C@H]1O | 0.0148 µM (active) | 
C[C@@H]1CC[C@@]2(OC1)O[C@H]1C[C@H]3[C@@H]4CC=C5C[C@@H](O[C@@H]6O[C@H](CO)[C@@H](O[C@@H]7O[C@@H](C)[C@H](O)[C@@H](O)[C@@H]7O)[C@H](O)[C@@H]6O[C@@H]6O[C@@H](C)[C@H](O)[C@@H](O)[C@@H]6O)CC[C@]5(C)[C@@H]4CC[C@]3(C)[C@@H]1[C@H]2C | 1.05 µM (active) | 
CCN1CCN(C(=O)Cc2ccc(Nc3ncc(F)c(Nc4ccc(C(=O)Nc5ccccc5Cl)cc4)n3)cc2)CC1 | 2.96 µM (active) | 
O=C1C=CC[C@@H]2[C@H]3CCCN4CCC[C@@H](CN12)[C@@H]34 | inactive | 
CC1=C(O)C(=O)C=C2C1=CC=C1[C@@]2(C)CC[C@@]2(C)[C@@H]3C[C@](C)(C(=O)O)CC[C@]3(C)CC[C@]12C | 0.743 µM (active) | 
O=S(=O)(CC1CS1)c1ccc(Oc2ccccc2)cc1 (configuration not stated) | 9.35 µM (active) | 
C[C@](O)(COc1ccc(C#N)cc1)C(=O)Nc1ccc(C#N)c(C(F)(F)F)c1 | 23.5 µM (active) | 
C1=C2CCCN[C@H]2[C@@H]2C[C@H]1[C@@H]1CCCCN1C2 | inactive | 
CC(C)N[C@@H]1CCn2c(=O)[nH]c3cccc(c32)[C@@H]1O | 1.05 µM (active) | 
CCc1c(C(=O)C(N)=O)c2c(OCC(=O)O)cccc2n1Cc1ccccc1 | inactive | 
O=c1[nH]c2ccccc2n1C1CCN(Cc2ccc(-c3[nH]c4cc5ncnc5cc4nc3-c3ccccc3)cc2)CC1 | 1.48 µM (active) | 

SMILES | Potency | viability (% of DMSO)
O=[N+]([O-])c1ncc[nH]1 | inactive | 
C=CCON=C(C[C@H]1O[C@@H]2O[C@]3(C)CC[C@@H]4[C@H](C)CC[C@@H]([C@H]1C)[C@@]24OO3)[C@H]1O[C@@H]2O[C@]3(C)CC[C@H]4[C@H](C)CC[C@@H]([C@@H]1C)[C@@]24OO3 | 0.148 µM (active) | 
Cc1c(C(=O)Nc2cccc(C(F)(F)F)c2)cc(-c2ccccc2)n1CCCN1CCOCC1 | 7.43 µM (active) | 
COc1ccc(CC2NCCc3cc(OC)c(OC)cc32)cc1OC (configuration not stated) | inactive | 
CC1=NN=C(c2ccc(N)cc2)c2cc3c(cc2C1)OCO3 | 20.9 µM (active) | 
O=c1[nH]c2ccc(Cl)cc2c(N[C@@H]2CN3CCC2CC3)c1-c1nc2ccccc2[nH]1 | 0.332 µM (active) | 
CC(=O)N(C)c1cccc(-c2ccnc3c(C(=O)c4cccs4)cnn23)c1 | 23.5 µM (active) | 
C[C@H]1CCCC=CC2C[C@H](O)C[C@@H]2[C@H](O)C=CC(=O)O1 (some centres not stated) | inactive | 
CCOC(=O)Nc1ccc(NCc2ccc(F)cc2)cc1N | inactive | 
CCNC(=O)C[C@@H]1N=C(c2ccc(Cl)cc2)c2cc(OC)ccc2-n2c(C)nnc21 | 0.0132 µM (active) | 
CN(C)[C@@H]1C(=O)C(C(N)=O)=C(O)[C@@]2(O)C(=O)C3=C(O)c4c(O)cccc4[C@@](C)(O)[C@H]3[C@H](O)[C@@H]12 | inactive | 
COc1cccc2c1[C@]13CCN(CC4CC4)[C@H](C2)[C@]1(OC)CCC(=O)C3 |  | 89.4% (active)
CC(C)N(CCNC(=O)CN1CCCC1=O)C(C)C | inactive | 
CC(C)[C@]12O[C@@H]1[C@@H]1O[C@]13[C@]1(O[C@H]1C[C@@H]1C4=C(CC[C@@]13C)C(=O)OC4)[C@H]2O | inactive | 
COc1ccc2c(c1)CN(C)CC2c1ccc(Cl)c(Cl)c1 (configuration not stated) | 14.8 µM (active) | 
NC1=NC(=O)N2CC12 (configuration not stated) | 1.66 µM (active) | 
CCNC(=O)CC1N=C(c2ccc(Cl)cc2)c2cc(OC)ccc2-n2c(C)nnc21 (configuration not stated) | 4.18 µM (active) | 
Cc1ccccc1-n1c(Cn2cnc3c(N)ncnc32)nc2cccc(C)c2c1=O | 0.132 µM (active) | 
